Mcl1-Noxa inh = Mcl-1/Noxa interaction inhibition; Q07820; TR-FRET Mcl-1/Noxa peptide binding, 2 h; inhibition, % at 21.7 µM; actives 1.5% (n = 220,000);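 active = compounds that cut the protein-peptide binding signal by more than 50% relative to plate controls in a single-dose test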;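 also: His-tagged Mcl-1 with rhodamine Noxa BH3 peptide and terbium anti-His antibody; 0% = Mcl-1 plus Noxa peptide wells and 100% = peptide-only wells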
Target sequence (Q07820 whole entry, looked up): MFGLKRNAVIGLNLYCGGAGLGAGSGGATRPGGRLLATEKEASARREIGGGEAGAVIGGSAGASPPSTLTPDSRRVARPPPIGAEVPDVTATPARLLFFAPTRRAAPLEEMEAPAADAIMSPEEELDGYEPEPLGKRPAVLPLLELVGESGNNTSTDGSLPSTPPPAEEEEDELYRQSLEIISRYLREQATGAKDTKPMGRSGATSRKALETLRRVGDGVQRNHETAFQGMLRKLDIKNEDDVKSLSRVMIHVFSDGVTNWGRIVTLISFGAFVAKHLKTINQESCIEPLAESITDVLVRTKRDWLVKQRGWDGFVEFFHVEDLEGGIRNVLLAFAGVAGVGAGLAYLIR
Bim-Mcl-1 = inhibitors of Bim-Mcl-1 interaction, human; actives 0.1% (n = 190,000); inhibition, % at 10 µM; Bead-based flow cytometry, Bim peptide-Mcl-1 binding; in the data active = inhibition above about 40%;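 also: 0% = no compound tracer wells and 100% = peptide blocker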
MCL1 BIM primary = MCL1-BIM-BH3 interaction inhibition (human). Q07820. GST-MCL1 / FITC-Bim-BH3 fluorescence polarization. inhibition, % at 10.9 µM. actives 0.68% (n = 320,000). AID 2057;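 active = inhibition above the mean inhibition of all tested compounds plus 3 SD, set per campaign, cut at about 40% in these data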;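 also: 0% = DMSO wells and 100% = unlabeled Bim-BH3 peptide control; higher means more loss of mP so more displacement of Bim peptide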
Mcl1-Bid inh = Mcl-1/Bid interaction inhibition; Q07820; TR-FRET Mcl-1/Bid-Dy647 peptide binding, 1536-well; inhibition, % at 21.7 µM; actives 0.97% (n = 220,000); AID 1021;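 active = compounds that cut the binding signal by more than half at the single screening dose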;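 also: His-tagged Mcl-1 with europium anti-His antibody binding Bid BH3 peptide; 0% = Mcl-1 plus peptide wells and 100% = peptide-only wells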
GLD-1 RNA inh = GLD-1-TGE RNA interaction inhibition (C. elegans); Q17339; purified GLD-1 + fluorescein TGE RNA, fluorescence polarization; inhibition, % at 5.96 µM; actives 0.44% (n = 320,000);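 active = percent inhibition above a per-plate cutoff, the plate mean of test compounds plus 3 SD, cut at about 30% in these data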;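 also: 0% = DMSO wells with GLD-1 and probe and 100% = wells lacking GLD-1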
Bcl-xL primary = Bcl-xL (human) inhibition; Q07817; GST-Bcl-xL / FITC-Bim BH3 peptide fluorescence polarization; inhibition, % at 10.9 µM; actives 0.7% (n = 320,000); AID 2129;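 active = inhibition above the mean of all tested compounds plus 3 SD, cutoff set per campaign, cut at about 30% in these data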;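 also: 0% = DMSO wells and 100% = unlabeled Bim-BH3 peptide competitor; inhibitors lower millipolarization by displacing the labeled peptide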
Target sequence (Q07817 whole entry, looked up): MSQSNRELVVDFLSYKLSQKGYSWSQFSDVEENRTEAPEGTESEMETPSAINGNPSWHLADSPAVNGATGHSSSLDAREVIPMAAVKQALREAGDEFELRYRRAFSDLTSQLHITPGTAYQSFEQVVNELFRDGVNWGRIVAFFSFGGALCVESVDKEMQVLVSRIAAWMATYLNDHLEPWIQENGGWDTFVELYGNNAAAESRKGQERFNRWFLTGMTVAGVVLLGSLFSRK
Bcl-xL conf = counter-screen for MCL1 inhibitors: confirmation of human Bcl-xL inhibitors | shares compounds with MCL1 BIM primary | GST-Bcl-xL / FITC-Bim BH3 peptide FP binding | inhibition, % at 10.9 µM | actives 54% (n = 1,700) | AID 2166;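 active = inhibition above a cutoff equal to the mean inhibition of all tested compounds plus 3 SD, cut at about 30% in these data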;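 also: 0% = DMSO wells and 100% = unlabeled Bim BH3 control peptide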
MCL1 BIM confirm = MCL1-BIM-BH3 interaction inhibition, confirmation. shares compounds with MCL1 BIM primary. GST-MCL1 / FITC-Bim-BH3 fluorescence polarization. inhibition, % at 10.9 µM. actives 61% (n = 1,700). AID 2168;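 active = inhibition above the average of all tested compounds plus 3 SD, cut at about 40% in these data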;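 also: 0% = DMSO wells and 100% = unlabeled Bim-BH3 control peptide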
Numbers without * were called inactive; . = not tested or not shown; + = active, no number. The list is not random: actives were taken first. Their share in the collection is about 2.3%.

SMILES	Mcl1-Noxa inh	Bim-Mcl-1	MCL1 BIM primary	Mcl1-Bid inh	GLD-1 RNA inh	Bcl-xL primary	Bcl-xL conf	MCL1 BIM confirm
CCOc1ccc(N(C(C)C(=O)N2CCCC2)S(C)(=O)=O)cc1 (stereo unspecified)	.	.	-4.2	.	-0.7	-4.6	.	.
CCn1c(SCC(=O)N/N=C/C=C\c2ccco2)nc2ccccc21	18.1	-3.0	48.1*	-41.9	-1.6	15.4	17.3	34.3
Cc1cc2c3c([nH]c2cc1S(=O)(=O)N1CCC2(CC1)OCCO2)CC(C)(C)CC3=O	.	.	3.9	.	-1.4	2.9	.	.
O=C(O)c1ccc2c(=O)n3c(nc2c1)/C(=C/c1ccc(C(F)(F)F)cc1)CC3	.	.	1.7	.	0.2	-4.3	.	.
NC(CS(=O)O)C(=O)O (stereo unspecified)	.	.	9.0	.	-0.6	4.5	.	.
COc1ccccc1NC(=O)COc1coc(CN2CCN(c3ccccc3)CC2)cc1=O	.	.	3.2	.	-1.0	6.1	.	.
CCn1cc(C(=O)NN)c(=O)c2cc(F)c(N3CCOCC3)cc21	.	.	41.1*	.	-7.1	7.1	15.2	29.2
Cc1cc(SCC(=O)N/N=C/c2ccc(O)c(O)c2O)c(C)cc1Br	84.2*	-2.0	50.7*	17.7	10.9	14.6	6.7	34.4
CC(=O)Oc1ccc2c(c1)Oc1cc(OC(C)=O)ccc1C21OC(=O)c2ccccc21	4.0	.	+	-7.2	142.1*	180.9*	153.9*	186.1*
Cc1cc(/C=N/NC(N)=S)c(O)c(/C=N/NC(N)=S)c1	-20.6	.	+	-51.8	189.0*	+	189.4*	+
C=C(C)CNC(=S)N/N=C/c1ccc(NC(C)=O)cc1	8.0	-1.0	2.0	-18.7	-4.9	2.7	.	.
CCN(C(=O)COC(=O)CSc1ccc(C(N)=O)cc1[N+](=O)[O-])C1CCCCC1	.	.	-2.9	.	-2.8	1.1	.	.
O=C(Nc1ccc(Nc2ccncc2)cc1)c1ccc(Nc2ccnc3ccc([N+](=O)[O-])cc23)cc1[N+](=O)[O-]	80.4*	.	42.8*	89.8*	-6.6	-2.6	13.0	27.5
Cc1cc(NC(=O)Cc2cccs2)no1	102.4*	1.0	61.9*	31.9	-11.9	9.9	18.5	69.4*
O=C(c1ccco1)N1CCN(CCCCN2C(=O)c3ccccc3C2=O)CC1	11.2	3.0	8.3	-11.8	-4.5	5.6	.	.
CC(C)C(=O)c1cn(CC(=O)NCC2CCCO2)c2ccccc12 (stereo unspecified)	-8.0	0.0	1.6	11.0	5.3	6.2	.	.
O=C1c2ccccc2-c2onc3ccc(N4CCCC4)c1c23	-6.7	33.0	.	-30.0	.	.	.	.
O=c1ccc2c(-c3ccccc3)c3ccc(O)cc3oc-2c1	.	.	109.7*	.	75.1*	105.6*	118.8*	120.6*
O=C(CSc1c2c(nc3ccccc13)CCCC2)NCc1ccco1	10.9	0.0	10.8	-5.4	3.5	10.9	.	.
CC(=O)Nc1ccc(N2C(=O)CC(Sc3nc(C)cc(C)n3)C2=O)cc1 (stereo unspecified)	.	.	9.2	.	5.1	1.7	.	.
COc1ccccc1C(=O)NCCC(=O)N1CC=C(c2ccccc2)CC1	.	.	-9.3	.	6.4	0.8	.	.
O=c1ccc(S(=O)(=O)N2CCCC2)cn1Cc1ccc(Cl)cc1Cl	.	.	-16.7	.	5.4	-10.5	.	.
COCCN(CCOC)Cc1c(O)ccc2c1O/C(=C\c1ccco1)C2=O	.	.	109.7*	.	72.3*	106.0*	106.7*	117.6*
c1ccc2c(c1)NCC1CCCN21 (stereo unspecified)	.	.	-4.4	.	-4.6	1.3	.	.
CCOC(=O)C1=C(O)/C(=C/c2cn(CC(=O)NCC3CCCO3)c3ccccc23)SC1=Nc1ccc(C)cc1 (stereo unspecified)	.	.	77.4*	.	-28.1	80.5*	108.7*	109.0*
SMILES	Mcl1-Noxa inh	Bim-Mcl-1	MCL1 BIM primary	Mcl1-Bid inh	GLD-1 RNA inh	Bcl-xL primary	Bcl-xL conf	MCL1 BIM confirm
O=C(O)CCNc1ccc(NCCC(=O)O)c2c1C(=O)c1ccccc1C2=O	.	.	153.9*	.	77.4*	114.4*	101.6*	129.9*
COc1ccc(OC)c2[nH]c(=O)c(CCNS(=O)(=O)c3ccc(C)cc3)cc12	2.6	-1.0	5.8	1.4	-1.8	6.0	.	.
Cc1cc(Nc2ccccc2C(=O)O)nc2nc3ccccc3c(=O)n12	9.0	0.0	6.7	-17.9	1.9	2.7	.	.
COc1ccc(NC(=O)c2cc(-c3ccco3)nc3ccccc23)cc1S(=O)(=O)N1CCOCC1	101.1*	.	42.5*	-25.1	3.3	8.9	38.2*	37.5
Cc1cccn2c(=O)c(C=C(C#N)C#N)c(N3CCN(C)CC3)nc12	.	.	53.4*	.	24.6	58.2*	11.9	18.4
CCC1(C(=O)OC)NC(c2ccccc2OC)C2C(=O)N(C)C(=O)C21 (stereo unspecified)	-14.1	6.0	58.2*	-25.2	10.6	58.2*	3.1	-3.4
CC1(OC(=O)c2cccs2)C(=O)C=C2C=C(c3ccc(C#N)cc3)OC=C2C1=O (stereo unspecified)	.	.	3.5	.	6.3	4.2	.	.
COc1ccc(CCNC(=O)c2ccccc2NC(=O)C2=C(C)OCCS2)c(OC)c1	.	.	4.3	.	-1.0	6.2	.	.
Oc1ccc(/C=N/N2CCCCC2)c(O)c1O	.	.	53.6*	.	26.1	38.1*	12.4	5.6
Oc1ccc(C[C@@H]2CNCCN2CCc2cccc(F)c2)cc1	.	.	4.8	.	-4.5	1.1	.	.
CC1=Nc2ccccc2/C1=C\c1nc(-c2ccc(F)cc2)oc1O	1.6	-2.0	+	-21.6	172.1*	+	91.6*	141.4*
O=[N+]([O-])c1cc(/C=N\Nc2ccccn2)ccc1Cl	.	.	0.3	.	1.7	-2.0	.	.
CCn1ccnc1CNC(=O)c1ccc2oc(CCCc3ccccc3)nc2c1	.	.	0.0	.	2.8	5.5	.	.
O=S(=O)([O-])C(c1ccccc1)[n+]1ccccc1 (stereo unspecified)	.	.	47.5*	.	-2.0	8.5	-1.4	2.0
Cc1ccc(/C=C2\SC(=S)N(/N=C/c3cc([N+](=O)[O-])ccc3O)C2=O)o1	90.5*	1.0	66.0*	-21.2	4.4	26.9	30.7*	61.2*
CSCC(C)N1CCC(Oc2cccc(C(=O)NCc3ccccn3)c2)CC1 (stereo unspecified)	.	.	55.8*	.	15.8	47.9*	56.0*	69.9*
COc1ccc2ccccc2c1C(O)c1nccn1C (stereo unspecified)	-6.7	-1.0	+	-3.2	145.0*	173.1*	164.1*	196.9*
COc1ccccc1Nc1cc2cc(Br)ccc2c(=O)[nH]1	.	.	-3.9	.	1.9	7.4	.	.
Nc1ccc(C(=O)O)c(O)c1	14.2	1.0	31.6	-16.4	14.5	17.2	.	.
NS(=O)(=O)c1cccc(C(=O)NC2CCSc3ccccc32)c1 (stereo unspecified)	.	.	6.0	.	13.5	2.2	.	.
C1CCC(n2nnnc2CN2CCCC2)CC1	18.8	1.0	1.2	2.6	-3.2	4.6	.	.
